Only some compounds are listed: those with a hit (about 0.53% of all), similar ones and a draw of the others.
Vif-A3F inh – qHTS for Inhibitors of Vif-A3F Interactions: qHTS; AID 602313, 2012; 390,000 compounds, 0.2% hits; Potency, µM (titrated, usually from 46.1 µM), without a hit: top-dose activity, negative = active; HeLa A3F-eYFP + Vif (tagged APOBEC3F with the HIV-1 protein that degrades it), YFP fluorescence increase; further: potency means the concentration at half of the fitted maximal effect; % of control where 0% means no effect; nearly all actives have a fitted effect of over 65% in size
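Fluorescence increase (Ex 488/Em 500-530) after overnight compound treatment at 37 deg C flags inhibition of Vif-driven A3F-eYFP loss in stable HeLa A3F-eYFP/Vif cells seeded overnight beforehand.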
IL2 activator – qHTS of IL-2 Activators; IL-2 activation reporter assay, cell-based qHTS; stimulated with anti-CD3/CD4/CD28 beads; in transgenic mouse T cells; activation, % (series mostly up to about 46 µM); 360,000 compounds, 0.065% hits; in the data active means activation above about 50%; inconclusive means mostly about 30% to 49%; further: 0% is about no effect
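Readout: EGFP and DsRed signals by fluorescent plate cytometry. Unstimulated transgenic mouse T cells received compound 60 min before antibody-bead stimulation, then incubated 18 h at 37 degrees C.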
PKM2 activator – qHTS Assay for Activators of Human Muscle isoform 2 Pyruvate Kinase; Pyruvate kinase PKM (Homo sapiens), P14618; purified PKM2, Kinase-Glo ATP luminescence, activation; response scale: 0% is enzyme alone, no compound; Potency, µM (highest dose often 57.5 µM), for the others: at the highest dose activation, hits mostly activators; 260,000 compounds, 0.34% hits; further: potency means the concentration at half of the fitted maximal effect; on the % scale 0 is the no-effect control and ±100 the full control effect; nearly all actives have a fitted effect of over 55% in size
Target sequence (P14618 whole entry, looked up, canonical isoform): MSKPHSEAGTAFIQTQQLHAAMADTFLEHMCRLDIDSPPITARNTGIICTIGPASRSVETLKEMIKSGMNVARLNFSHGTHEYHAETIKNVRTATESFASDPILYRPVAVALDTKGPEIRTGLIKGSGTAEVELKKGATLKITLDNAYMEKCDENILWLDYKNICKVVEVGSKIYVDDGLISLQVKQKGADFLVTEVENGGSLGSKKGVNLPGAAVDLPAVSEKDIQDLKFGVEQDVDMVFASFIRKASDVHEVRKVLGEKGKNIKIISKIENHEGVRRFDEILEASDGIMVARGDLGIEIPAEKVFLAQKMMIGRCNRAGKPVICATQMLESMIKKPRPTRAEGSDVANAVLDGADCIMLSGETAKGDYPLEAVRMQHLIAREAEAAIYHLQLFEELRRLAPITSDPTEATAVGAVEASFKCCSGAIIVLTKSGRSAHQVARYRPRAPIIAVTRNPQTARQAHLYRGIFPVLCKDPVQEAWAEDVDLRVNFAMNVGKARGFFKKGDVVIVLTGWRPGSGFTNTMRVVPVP
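hPK-M2, >95% pure; 0.1 mM ADP / 0.5 mM PEP final; imidazole pH7.2 buffer w/ 7 mM MgCl2, 50 mM KCl; 1 h RT; Kinase-Glo lum. Intermediate enzyme activity for dual inhibitor/activator qHTS.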
Vif-A3G inh – qHTS for Inhibitors of Vif-A3G Interactions: qHTS. 410,000 compounds, 0.076% hits. Potency, µM (series often up to 46.1 µM), inactives show at the top dose activity, negative = active, usual class: inhibitors. HeLa A3G-eYFP + Vif (tagged APOBEC3G with the HIV-1 protein that degrades it), YFP fluorescence, overnight; further: potency means the concentration at half of the fitted maximal effect; on the % scale 0 is the no-effect control and ±100 the full control effect; nearly all actives have a fitted effect of over 60% in size
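Read-out is eYFP fluorescence (Ex 488/Em 500-530) from Vif-expressing HeLa A3G-eYFP cells; more signal means A3G escaped Vif-mediated degradation. Cells plated overnight, compound pinned in, incubated overnight at 37 deg C.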
* hit, by the source's call; ? = inconclusive; / = no result shown. Unless noted, the call rests on the fitted dose curve; in most records, active means well fitted curve in the direction sought with a large enough effect; inconclusive means small, poorly fitted or top-dose-only effect, or another doubt; inactive means no such curve, though single readings can be large; an effect the other way counts as inactive or inconclusive.

SMILES	Vif-A3F inh	IL2 activator	PKM2 activator	Vif-A3G inh
CCSC1=N/C(=C\C=C2/Oc3ccccc3N2CC)C(=O)S1	6.3µM*	3	0%	7.1µM*
O=C1CC(Cc2ccccc2)C(=O)N1Cc1ccco1 (stereo unspecified)	-16%	0	28µM*	3%
c1ccc(-c2nn3c(Cn4nnc5ccccc54)nnc3s2)cc1	0%	-2	-5%	-2%
N#C/C(=C\c1ccccc1[N+](=O)[O-])C(=O)NCc1ccccc1	13µM*	0	?	-6%
CCN1C(=O)/C(=C/c2ccc(N3CCCC3)cc2)NC1=S	25µM*	23	0%	8.9µM*
CN(C)/C(Cn1cncn1)=C1/N=C(c2c(F)cccc2F)OC1=O	5%	-3	25µM*	-2%
O=C(NC(=S)Nc1ccc(N2CCCCC2)c(Cl)c1)c1ccc2c(c1)OCCO2	10µM*	-1	-2%	-26%
Nc1ccc(/C=C/c2ccnc3ccccc23)cc1	/	/	/	-3%
Cc1ccc(NC(=O)CSc2ccccc2NC(=O)c2cccc(Cl)c2)cc1Cl	11µM*	13	-11%	-61%
N#CC1=C(N)Oc2cc(O)ccc2C1c1ccncc1 (stereo unspecified)	-2%	1	20µM*	-5%
Cc1ccc(N(CC(=O)NCCc2ccccc2)S(=O)(=O)N(C)C)cc1	-10%	/	/	-3%
O=C(Cc1cccc(NC(=O)C2CCN(C(=O)C3CCCCC3)CC2)c1)Nc1cccc(C(=O)N2CCOCC2)c1	3%	0	/	2%
Nc1ccc(C(=O)Oc2ccc([N+](=O)[O-])cc2)cc1	-1%	1	40µM*	-3%
COC(=O)c1cc(NC(=O)c2cc3sccc3n2Cc2ccc(Cl)cc2)cc(C(=O)OC)c1	-17%	/	/	-4%
Cc1c(/C=N/NC(N)=O)c2ccccn2c1C(=O)c1ccc(F)cc1	0%	?	2%	-7%
CC(C)/C=C1\CC/C(=C\c2ccc(N(C)C)cc2)C1=O	?	10	6%	-5%
Nc1c(S(=O)(=O)c2ccccc2)c2nc3ccccc3nc2n1C1CC1	-6%	-1	7%	2%
CCOC(=O)c1cc2c(ccn2C)n1CC(=O)N1CCN(c2ccc(F)cc2)CC1	0%	0	4%	-7%
C/C(N)=C(/C#N)C(=O)CSc1ccc2c(c1)OCCO2	-2%	0	14µM*	0%
CCOC(=O)c1cc2c(ccn2C)n1CC(=O)N1CCN(c2cccc(C(F)(F)F)c2)CC1	8%	1	32µM*	-8%
COc1ccccc1N1CCN(C(=O)c2ccc3c(=O)n(Cc4ccco4)c(=S)[nH]c3c2)CC1	-6%	0	1.1µM*	-6%
O=C(N/N=C/C=C/c1ccco1)c1ccncc1	11µM*	5	-2%	3%
O=C1c2cccc3c(N4CCCCC4)ccc(c23)C(=O)N1c1ccccc1O	8.9µM*	10	3%	14%
CCOc1ccc(CNC(=O)c2sc3nc(C)cc(C)c3c2-n2cccc2)cc1	-6%	/	/	6%
Nc1nnc(SCC(=O)c2ccc3c(c2)NC(=O)CO3)s1	-6%	2	28µM*	1%
SMILES	Vif-A3F inh	IL2 activator	PKM2 activator	Vif-A3G inh
Nc1c(C(=O)c2ccc(Cl)cc2)sc2nc3c(cc12)CCC3	25µM*	8	2%	-8%
COc1cc(OC)c(NC(=O)Cn2nc(C)n3cccc3c2=O)cc1Cl	-1%	/	/	-7%
Cc1noc(C)c1COc1cccc(C(=O)OCC(=O)N2CC(=O)Nc3ccccc32)c1	-2%	-3	-1%	2.8µM*
O=C(Nc1ccc(C(F)(F)F)cc1Cl)c1ccc(Cn2cc(Br)cn2)o1	-7%	0	28µM*	-6%
CCC(=O)Nc1ccc2c(c1)OC[C@@H](C)N(Cc1cccc(F)c1)C[C@@H](C)[C@@H](OC)CN(C)C2=O	/	0	/	/
Cc1ccc(Cn2c(=O)c3c(nc4n3CCN4c3cc(C)cc(C)c3)n(C)c2=O)cc1	7%	/	/	3%
CCC12CN3CC(C)(CN(C1)C3c1c(C)[nH]c3ccccc13)C2=O (stereo unspecified)	-1%	/	/	5%
O=C(Nc1ccc(Cl)cc1)[C@@H]1[C@@H]2C(=O)N(c3ccc4ccccc4c3)C(=O)[C@@H]2[C@H]2C=CC=NN21	5%	0	?	-4%
Cn1c(=O)oc2cc(S(=O)(=O)Nc3cccc(F)c3)ccc21	-5%	-4	13µM*	-1%
Cc1c(Cn2cnc3c(cnn3C(C)(C)C)c2=O)cccc1C(F)(F)F	/	/	/	-4%
CCN(CC)c1nc(C)c(C(=S)Nc2cc([N+](=O)[O-])ccc2Cl)s1	11µM*	2	-4%	5%
CCNC(=S)N/N=C(\C)c1ccc(N2CCOCC2)cc1	22µM*	-2	-4%	0%
O=c1[nH]c2cc(Br)cnc2nc1/C=C(\O)c1ccc(F)cc1	10µM*	-1	0%	-9%
Cc1ccccc1OCC(=O)NCC(=O)OCc1cccc2ccccc12	/	/	/	0%
O=C(N/N=C/c1c(O)n(-c2ccc(Cl)cn2)c(=O)c2ccccc12)c1ccncc1	22µM*	2	2%	-19%
COC(=O)CN(c1ccc(C)cc1)S(=O)(=O)c1ccc2c(c1)n(C)c(=O)c(=O)n2C	0%	-3	16µM*	0%
CC1=C(C(=O)Nc2ccccc2)C(c2ccccc2[N+](=O)[O-])NC(=O)N1 (stereo unspecified)	-8%	-2	7%	1%
COc1ccc(-n2c(=O)c3c(c4cc(OC)ccc4n3C)n(CCC(C)C)c2=O)cc1	-10%	/	/	0%
Cc1ccc(S(=O)(=O)Nc2ccc3ccccc3n2)cc1	9%	2	18%	3%
Cc1ccc(CNc2nc3ccc(C)cc3n3nnnc23)cc1	2%	/	/	1%
CCN(CC)c1ccc(/C=C(/C#N)c2nc3ccc(C)cc3[nH]2)c(OC(C)C)c1	-2%	218*	-4%	?
Nc1nc(SCC(=O)Nc2ccc([N+](=O)[O-])cc2Br)n[nH]1	-1%	2	3.2µM*	-3%
O=C(NCc1ccc(F)cc1)c1ccc(Nc2nc3ccccc3n3nnnc23)cc1	?	/	/	1%
C=CCN1C(=O)c2ccc(C(=O)N(CC(C)C)c3c(N)n(CCCC)c(=O)[nH]c3=O)cc2C1=O	?	-3	/	7.9µM*
CCc1nc(Sc2nnnn2-c2ccccc2)c2c3c(sc2n1)CCCC3	2%	0	10µM*	1%
CCNc1ccc(Br)cc(C(=O)/C=C/c2ccc3c(c2)OCO3)c1=O	13µM*	0	13%	-29%
CCOC(=O)c1c(NC(=O)CCc2ccc(CC)o2)sc(C)c1C	7%	-1	?	-6%
O=C1CSC(=S)N1c1cccnc1	-6%	1	30%	1%
CC(=O)c1cnc2nc(C(F)(F)F)nn2c1C	1%	-1	11%	-5%
